Compounds with a hit are over-represented: about 19% of the library has one in this group of screens.
IL-1B inflam inh = blocks inflammasome-driven IL-1 beta release; THP-1 LPS/ATP IL-1B secretion, AlphaLISA, 16 h; hits give low values; activity change, % at 57.5 µM; actives 4.7% (n = 360,000); in the data active = activity change below about -50%; inconclusive = mostly about -30% to -49%
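Secreted IL-1B measured by AlphaLISA bead assay after 16 h compound exposure of THP-1 cells; compounds (final up to 57.5 uM) added 1 h before LPS (250 ng/mL) and ATP (1.25 mM) stimulation; lower signal means less secretion.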
DT40 TDP1 no CPT = qHTS for Inhibitors of human tyrosyl-DNA phosphodiesterase 1 (TDP1): qHTS in cells in absence of CPT | DT40 Tdp1-/- hTDP1 cells, no CPT, ATP luminescence, 48 h | Potency, µM (top dose mostly 46.2 µM), actives largely listed as inhibitors | actives 15% (n = 420,000) | AID 686978, 2013; also: nearly all actives have a fitted effect of over 55% in size
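Camptothecin absent (DMSO only). Human TDP1-complemented DT40 knockout cells, 400 cells/well, 37 °C for minimum 48 hr; ATP measured via CellTiter-Glo, 30 min dark incubation, luminescence.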
TDP1 block = inhibitors of human tyrosyl-DNA phosphodiesterase TDP1. Q9NUW8. Potency, µM (titrated, usually from 130 µM), most hits filed as inhibitors. actives 0.28% (n = 350,000). recombinant TDP1, AlphaScreen DNA substrate cleavage. AID 485290; also: nearly all actives have a fitted effect of over 40% in size
Target sequence (Q9NUW8 whole entry, looked up): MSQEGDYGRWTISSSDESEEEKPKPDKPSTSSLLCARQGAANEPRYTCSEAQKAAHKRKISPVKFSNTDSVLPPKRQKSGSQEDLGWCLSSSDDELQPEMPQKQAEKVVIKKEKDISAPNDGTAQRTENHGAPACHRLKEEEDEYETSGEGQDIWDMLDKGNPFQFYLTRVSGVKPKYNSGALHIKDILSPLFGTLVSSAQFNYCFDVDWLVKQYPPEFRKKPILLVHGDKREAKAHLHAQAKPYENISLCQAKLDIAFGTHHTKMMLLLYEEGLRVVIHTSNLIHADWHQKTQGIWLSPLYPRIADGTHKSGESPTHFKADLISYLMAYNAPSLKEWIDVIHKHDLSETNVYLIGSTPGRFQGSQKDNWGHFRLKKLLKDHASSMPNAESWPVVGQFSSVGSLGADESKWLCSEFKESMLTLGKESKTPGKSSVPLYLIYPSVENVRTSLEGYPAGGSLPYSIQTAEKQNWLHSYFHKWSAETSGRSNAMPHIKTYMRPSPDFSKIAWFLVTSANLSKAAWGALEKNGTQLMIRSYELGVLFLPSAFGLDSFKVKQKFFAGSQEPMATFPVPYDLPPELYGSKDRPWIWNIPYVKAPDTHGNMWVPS
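Signal: AlphaScreen proximity between streptavidin donor and anti-FITC acceptor beads on intact substrate. Reaction: Tdp1 1 nM, substrate 15 nM final, 5 min RT after 15 min compound preincubation.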
DT40 TDP1 CPT = DT40-hTDP1 cell growth loss with CPT; actives 12% (n = 420,000); Potency, µM (titrated, usually from 46.2 µM), hits mostly inhibitors; chicken DT40 Tdp1-/-;hTDP1 cells + 20 nM CPT, ATP luminescence, 48 h; AID 686979; also: nearly all actives have a fitted effect of over 55% in size
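Cell growth measured by CellTiter-Glo luminescence after a minimum 48 h, 37 C compound exposure with 20 nM CPT in Tdp1-knockout DT40 cells stably expressing hTDP1, seeded 400/well; qHTS titration format.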
HepG2 viability = counter-screen for TGF-b inhibitors: cytotoxicity in HepG2 cells; HepG2 CAGA-GFP viability, ATP luminescence, 18 h; Potency, µM (series often up to 46.1 µM), hits mostly cytotoxic; actives 0.76% (n = 410,000)
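HepG2 CAGA-GFP cells (1000/well, DMEM with 1% FBS) received compound, then TGF-beta at 500 pg/mL final, and were incubated 18 hours at 37 degrees C. Viability was read by CellTiter-Glo luminescence. Media-only wells were set as complete cell-killing and DMSO as no toxicity.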
TGFb SMAD3 inh = TGF-b pathway inhibition; actives 1.2% (n = 410,000); HepG2 CAGA-GFP TGF-b/SMAD3 reporter, GFP fluorescence, 18 h; TGF-beta stimulated, 500 pg/mL final; Potency, µM (titrated, usually from 46.1 µM), hits mostly inhibitors; also: nearly all actives have a fitted effect of over 65% in size
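HEPG2 CAGA-GFP cells (1000/well, DMEM with 1% FBS) were pre-incubated 2 h at 37 degrees C, given compound by pin tool, then stimulated with TGF-beta at 500 pg/mL final for 18 h before per-cell GFP fluorescence imaging.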
Hits are given with their value; – = inactive; ? = inconclusive; · = not tested or not shown. Unless noted, calls follow the shape of the dose curve; as a rule, active = well fitted curve in the direction sought with a large enough effect; inconclusive = small, poorly fitted or top-dose-only effect, or another doubt; inactive = no such curve, though single readings can be large; an effect the other way counts as inactive or inconclusive.

SMILES | IL-1B inflam inh | DT40 TDP1 no CPT | TDP1 block | DT40 TDP1 CPT | HepG2 viability | TGFb SMAD3 inh
c1ccc(C(c2ccccc2)c2noc(CN3CCN(CC4CC4)CC3)n2)cc1 | – | ? | – | 14.6µM | – | –
Cc1ccccc1CNC(=O)Cn1ccc2cc(S(=O)(=O)N3CCCCCC3)ccc21 | – | ? | – | ? | – | –
CN(C)S(=O)(=O)c1cccc(NC(=O)COc2ccccc2C(=O)Nc2ccccc2)c1 | ? | 9.2µM | · | 18µM | – | –
Cn1c2c(c(=O)n(C)c1=O)C(c1ccc(F)cc1)C(C#N)=C(N)O2 (centres undefined) | -69 | – | – | – | – | –
ClC(Cl)(Cl)c1nc(N/N=C/c2ccncc2)c2ccccc2n1 | – | ? | – | – | – | –
O=C(CCN=C1NS(=O)(=O)c2ccccc21)Nc1ccc(F)cc1Cl | – | – | – | – | – | –
O=C(c1ccccc1)c1cc([N+](=O)[O-])ccc1N1CCCC1 | – | – | – | – | – | –
CC1(C)CC(=O)C2=C(C1)c1c(ccc3ncccc13)NC2c1cccs1 (centres undefined) | – | 3.7µM | – | 5.2µM | – | –
CCOc1ccccc1CNC(=O)c1cc(-c2ccc(C)c(C)c2)nc2ccccc12 | · | ? | – | 21µM | – | –
Nc1nc(N)c(N=O)c(OCC2CCCCC2)n1 | ? | 7.3µM | – | 12µM | – | –
COc1ccccc1C(=O)NC(CCSC)C(=O)Nc1ccc(C)c(S(=O)(=O)N2CCOCC2)c1 (centres undefined) | ? | ? | – | ? | – | –
CCn1c(C)nc2cc(C(=O)N/N=C/c3cccc(O)c3O)ccc21 | – | 9.2µM | · | 15µM | – | –
CCOc1cccc2sc(N(CCN(CC)CC)C(=O)c3ccco3)nc12 | · | ? | – | ? | – | –
COc1ccc(-c2nn(-c3ccccc3)cc2C(=O)N(C)C)cc1 | – | – | · | – | – | –
Cc1ccc(/C=N/NC(=O)c2cc(C3CC3)nc3ccccc23)o1 | – | 3.66µM | – | 4.11µM | – | ?
COc1ccc(-c2[nH]c(-c3ccc(Cl)cc3)nc2SCC(=O)NCC2CCCO2)cc1 (centres undefined) | · | 7.31µM | – | 10.3µM | – | ?
CCOC(=O)N1CCN(C(=O)c2ccc(-n3c(C)ccc3C)cc2)CC1 | ? | 14.6µM | – | ? | – | –
COc1cc(F)ccc1-c1cc(C(=O)Nc2ccc(C)c(NS(C)(=O)=O)c2)[nH]n1 | – | – | · | ? | – | ?
Brc1cccc(C2Nc3cccc4cccc(c34)N2)c1 | – | – | – | ? | – | –
O=C(NC1CCCCC1)C(c1ccncc1)N(C(=O)c1csnn1)c1ccc(F)cc1 (centres undefined) | – | – | – | – | – | –
COC(=O)c1sccc1S(=O)(=O)N1CCN(c2ccc(C(C)=O)cc2)CC1 | · | – | – | – | – | –
C/C(=C\C(=O)OCCCCCCCCC(=O)O)C[C@@H]1OC[C@H](C[C@@H]2O[C@H]2[C@@H](C)[C@H](C)O)[C@@H](O)[C@H]1O | – | 1.46µM | · | 1.03µM | – | –
COc1ccc(NS(=O)(=O)c2cccc(C(=O)N3CCN(Cc4ccc5c(c4)OCO5)CC3)c2)cc1 | – | ? | – | 26µM | – | –
Cc1nnc(SCC(=O)Nc2ccc(O)cc2)c2ccccc12 | -98.5 | – | – | – | – | –
COc1ccc2c(c1)c(C(=O)N/N=C/c1ccc(Cl)cc1)c(C)n2C | ? | ? | · | ? | – | –
Cc1c(Cl)cccc1NC(=O)CCCn1nc(C)c2sc3ccccc3c2c1=O | · | ? | – | ? | – | –
COC(=O)Cn1c(=NC(=O)CN2C(=O)CCC2=O)sc2cc(S(N)(=O)=O)ccc21 | – | – | – | – | – | –

Screening data: PubChem, National Center for Advancing Translational Sciences (NCATS)
